# Bioassay records from PubChem BioAssay.
# VHR inh abs: inhibitors of human VHR1 phosphatase (DUSP3); recombinant VHR phosphatase, pNPP absorbance; inhibition, % at 13.3 µM; hit rate 0.52% among 290,000; AID 1654; in the data active means inhibition above about 50%
# Target sequence (P51452 whole entry, looked up): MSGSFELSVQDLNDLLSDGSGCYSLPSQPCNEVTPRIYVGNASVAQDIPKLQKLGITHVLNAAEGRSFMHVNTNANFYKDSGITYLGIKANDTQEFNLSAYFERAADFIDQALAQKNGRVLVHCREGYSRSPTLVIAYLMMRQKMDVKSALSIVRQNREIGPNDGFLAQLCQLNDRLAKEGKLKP
# RecA splice inh: inhibitors of M. tuberculosis RecA intein splicing; cell-free RecA intein splicing, fluorescence; inhibition, % (concentration not given with the values); P9WHJ3; hit rate 0.75% among 290,000; in the data active means inhibition above about 30%;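 further: 0% = vehicle wells and 100% = reference inhibitor control wells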
# CCHF vOTU inh-1: CCHFV vOTU protease inhibition | hit rate 0.55% among 370,000 | inhibition, % at 11.5 µM | Pep-AMC fluorescence; further: 0% = vehicle wells with enzyme and 100% = no enzyme wells
# 3CLpro inhibitor: SARS-CoV 3CLpro protease inhibition | P0C6X7 | hit rate 0.14% among 290,000 | recombinant SARS-CoV 3CLpro, quenched FRET peptide cleavage | inhibition, % at 6 µM | AID 1706; in the data active means inhibition above about 12%
# CCHF vOTU inh-2: confirmation of CCHF virus vOTU protease inhibitors; inhibition, % at 11.5 µM; AID 686976; Recombinant CCHFV vOTU, Pep-AMC fluorescence; hit rate 17% among 1,900; shares compounds with CCHF vOTU inh-1
# * hit, by the source's call; nt = no result shown; ! = not active in a repeat. Sampled rows, rich in hits. Any-hit rate of the full collection: about 1.5%. Unless noted, no stated cut-off is given here; in the data, active means inhibition above about 30%; inactive means the rest.
SMILES,VHR inh abs,RecA splice inh,CCHF vOTU inh-1,3CLpro inhibitor,CCHF vOTU inh-2
COc1cc(NCCCCCCN)c2ncccc2c1OC,nt,nt,102.1*,nt,93.5*
O=C(Nc1ccc(Cl)c(Cl)c1)OCCNC(=O)c1cccc(Cl)c1,2.0,14.8,14.6,-2.0,nt
Cc1nc2scc(C)n2c(=O)c1S(=O)(=O)Nc1ccc(N2CCOCC2)c(Cl)c1,32.7,2.5,0.3,5.2,nt
COc1ccccc1CNC(=O)COC(=O)C1CCN(c2ccc(C(F)(F)F)cn2)CC1,nt,7.6,43.5*,nt,-10.3
CCCCN1C(=S)NC[C@@H]1Cc1ccccc1,-7.7,-1.4,14.4,-2.6,nt
FC(F)(F)Oc1ccc(NC2=NCCCS2)cc1,-11.0,-1.5,44.3*,-2.3,-9.2
O=C1c2cccc(Cl)c2C(=O)c2c1cccc2N1CCCC1,nt,3.8,70.8*,5.0,-13.7
O=S(=O)(Nc1cc(Sc2cccc3cccnc23)c(O)c2ccccc12)c1ccccc1,5.1,8.5,40.3*,8.8,-2.7
COc1cc(/C=N/NC(=O)C(Cc2c[nH]c3ccccc23)NC(=O)OCC(C)C)cc([N+](=O)[O-])c1O (stereo not given),6.8,0.9,24.9,2.1,nt
Cc1ccc(C2=CCN(C)C(=O)N2c2ccc([N+](=O)[O-])cc2)cc1,nt,nt,4.4,nt,nt
CCCCCC[N+](C)(C)CCSSCC[N+](C)(C)CCCCCC,-23.4,-0.8,-10.6,4.7,nt
Cc1ccc2nsnc2c1S(=O)(=O)N(CCO)Cc1cc2cc3c(cc2[nH]c1=O)OCCO3,10.2,-7.4,43.5*,-3.4,-5.4
O=C1C(Cc2ccccc2)Nc2ncnc(N3CCOCC3)c2N1Cc1ccc(Cl)cc1 (stereo not given),nt,2.4,30.8*!,nt,-18.4
O=C(O)c1cc(N2N=C(C(F)(F)F)/C(=C/C=C/c3ccco3)C2=O)ccc1Cl,48.3,nt,63.4*,5.7,44.0*
CCCCOC(=O)c1ccc(NC(=O)COC(=O)C2CC2C)cc1 (stereo not given),nt,nt,2.0,nt,nt
Cc1cccc(NC(=O)c2sc3nc4c(c(-c5cccs5)c3c2N)CN(C)CC4)c1,0.0,-9.2,30.2*,-13.8,48.1*
Cn1nnc2cc(NC(=O)N3CCN(c4ccccn4)CC3)ccc21,-5.8,-2.1,-14.4,-2.2,nt
CCC(C)C(=O)Nc1nnc(CCc2ccccc2)s1 (stereo not given),23.4,0.5,1.7,-4.5,nt
CN=c1sc2c(n1C)C(=O)c1ccccc1C2=O,nt,nt,80.0*,nt,79.3*
COCOCCn1cc(CN2CCS(=O)(=O)N(Cc3ccc(-c4ccc(OC)nc4)cc3)C(C(C)C)C2=O)nn1 (stereo not given),nt,nt,9.2,nt,nt
Nc1ccc2ccc(N)cc2c1,nt,nt,33.8*,nt,-31.8
C=CCN1C(=O)/C(=C/c2ccc(OC(C)=O)c(OCC)c2[N+](=O)[O-])SC1=S,33.4,12.1,30.2*,-1.8,82.0*
Cc1ccc(OCC(=O)NNC(=O)c2cc(S(=O)(=O)N(C)C)ccc2N2CCCC2)cc1,nt,nt,32.6*,nt,-15.2
CCOC(=O)CNC(=O)CSc1ncnc2c1nnn2-c1ccc(F)cc1,26.4,2.4,9.7,-3.5,nt
Brc1ccc(N=C(c2ccccc2)c2ccncc2)cc1,0.1,1.7,-12.0,-2.3,nt
SMILES,VHR inh abs,RecA splice inh,CCHF vOTU inh-1,3CLpro inhibitor,CCHF vOTU inh-2
COc1c2c(c3c(c1OC)c(=O)c1ccccc1n3C)OCO2,nt,nt,22.0,nt,nt
COc1ccc(CSc2nnc(SCC(=O)Nc3ccccc3-c3ccccc3)s2)cc1,nt,nt,4.4,nt,nt
Cc1c(F)cccc1NC(=O)CCCCCC1NC(=O)NC1C (stereo not given),-19.0,-0.6,6.0,-0.1,nt
C=CCn1c(COc2ccccc2)nc2ccccc21,36.0,5.2,7.0,-3.7,nt
O=C(CSc1ncccn1)Nc1ccc(S(=O)(=O)N2CCCCC2)cc1,21.4,-1.8,-0.7,2.4,nt
COc1ccc(CN2CCN(Cc3ccccc3C(F)(F)F)CC2)c(OC)c1,17.2,2.2,30.1*,-1.0,-1.9
O=C(Nc1ccc(-c2nnco2)cc1)c1ccccc1,-3.9,1.3,8.5,-1.7,nt
COc1cc(/C=N/NC(=O)COc2ccc(-n3cnnn3)cc2)ccc1OCC(N)=O,27.2,-0.2,0.5,-4.8,nt
Cc1cc(/C=C2\C(=O)NC(=O)N(C)C2=O)c(C)n1-c1ccc2c(c1)OCO2,21.4,-0.7,33.5*,0.7,-25.6
COc1ccc(-c2c(-c3ccccc3)c(C(=O)C(=O)NCCCN(C)C)n3ccc4cc(OC)c(OC)cc4c23)cc1OC,6.0,8.0,32.6*,-0.2,-3.6
C[N+]1(C)CCC(=C2c3ccccc3CC(=O)c3sccc32)CC1,-0.8,-10.3,32.5*,-0.6,18.6
Cc1ccc(S(=O)(=O)Nc2ccccc2-c2ccccc2NS(=O)(=O)c2ccc(C)cc2)cc1,1.3,19.6,30.4*,14.0*,13.2
O=c1cc(-c2ccc(O)c(-c3c(O)cc(O)c4c(=O)cc(-c5ccc(O)cc5)oc34)c2)oc2cc(O)cc(O)c12,12.4,5.8,30.2*,-3.2,-3.1
Cc1ccc2cc(C(c3nnnn3CC3CCCO3)N3CCc4ccccc4C3)c(=O)[nH]c2c1 (stereo not given),20.7,-4.0,83.8*,1.0,-0.4
CC(=O)Nc1ccc(C(=O)Cn2c3[n+](c4c(F)c(F)ccc42)CCCCC3)cc1,-4.6,2.0,8.1,0.1,nt
CCc1noc(C)c1C(=O)N(C)CC(=O)Nc1ccccc1C(F)(F)F,nt,2.5,35.9*,nt,-1.5
CC(=O)N1CCN(c2ccc(NC(=O)c3ccc([N+](=O)[O-])cc3Cl)cc2)CC1,13.6,1.8,-12.3,-4.9,nt
CN(C)C=NC(=O)c1cc(C(=O)c2ccccc2)c[nH]1,13.4,-0.7,2.8,-0.6,nt
O=C(COC(=O)c1ccc([N+](=O)[O-])s1)Nc1ncc(C(F)(F)F)cc1Cl,17.7,-0.6,49.1*,-1.7,64.0*
CCCc1c(-c2cccc(F)c2)ncn1Cc1ccccc1OC,nt,nt,36.8*,nt,7.5
CC(C)[C@H](N)c1cn([C@@H](CC(N)=O)C(=O)N2CCNCC2)nn1,nt,nt,-3.8,nt,nt
O=C(Nc1scc(-c2ccc(F)cc2)c1C(=O)O)c1ccco1,8.2,-1.4,31.3*,6.9,-6.4
CCOC(=O)CC[C@@H]1CC[C@]2(CCCN(C(=O)c3ccco3)C2)O1,nt,nt,-2.2,nt,nt
CN1C(=O)c2cc(NC(=O)C3CC3)ccc2OC[C@H]2O[C@@H](CC(=O)NC3CCC3)CC[C@@H]21,nt,nt,-4.8,nt,nt
CCN1CCN(C2=C(NS(=O)(=O)c3ccc(Br)cc3)C(=O)c3ccccc3C2=O)CC1,33.7,0.6,78.1*,-2.1,19.0
Cn1c(=O)c2sccc2n2c(CCCC(=O)NCc3cccnc3)nnc12,-12.2,-3.1,-2.6,0.2,nt
Cc1ccc(S(=O)(=O)N2[C@@H](c3ccc(C(C)(C)C)cc3)C(C(=O)O)=CC[C@H]2c2ccc(Cl)cc2)cc1,nt,nt,41.8*,nt,13.0
Cc1cccc(-c2cccc3c4c([nH]c23)[C@@H]2C[C@H](N(C)C(=O)NC3CCCCC3)[C@H]([C@H](C)O)C(=O)N2CC4)c1,nt,nt,-1.9,nt,nt
Cc1ccc(S(=O)(=O)N2[C@@H](c3ccc(Br)cc3)C(C(=O)O)=CC[C@H]2c2ccc(C(C)C)cc2)cc1,nt,nt,5.3,nt,nt
CCC(COC)Oc1cc(NCc2ccccc2)c2ncn(C(C)C)c2c1 (stereo not given),nt,nt,70.4*,nt,69.5*
